SMILES strings stand for the structures. Where “and” joins values, the source holds several entries; their conditions need not be identical. Identical values can stand only once. The panel holds about 79,000 compounds, 15% with a hit somewhere; the sample as a whole holds those more often. Some compounds were tested as several samples or in several runs, with calls that do not always agree. Calls of active or inactive are those of the source. Rule as the data show it: active = growth inhibition above about 70%; inactive = the rest.

The first assay in a line: NCI Yeast Anticancer Drug Screen. Data for the cln2 rad14 strain (AID 165).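 Also: 0% = growth equal to vehicle treated cultures.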 As to conditions: S. cerevisiae cln2 rad14 strain, at 50.0 µM (retest, dose inferred, filed as 5.0), stronger effect = higher value. The method in brief: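 Growth inhibition, relative to vehicle-treated controls, is the read-out. The test organism is a yeast strain with defined genetic alterations, cln2 rad14.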
In the case of `OCC1OC(n2cnc3c(=S)nc[nH]c32)C(O)C1O` (centres undefined), the growth inhibition was -7% (inactive).

`CCOC(=O)C(C(=O)c1ccccc1)C(=O)c1ccccc1`: the growth inhibition was 56% (inactive).

Turning to `COC1/C=C\C=C(/C)C(=O)Nc2cc3nc4ccc(Br)cc4oc-3c(c2=O)CC(C)CC(OC)C(O)C(C)/C=C(\C)C1OC(N)=O` (centres undefined), the growth inhibition is 92% (active).

For the molecule `Nc1ccc([N+](=O)[O-])c(S(=O)(=O)O)c1`, the growth inhibition is -53% (inactive).

`CCOc1ccc2ccccc2c1C(Cc1ccc(Cl)cc1)NCCO` (centres undefined): the growth inhibition was -7% (inactive).

On to `O=C1C(=Cc2ccc(O)cc2)N=C(c2ccccc2)N1n1c(-c2ccccc2)nc2ccccc2c1=O`, for which the growth inhibition is 40% (inactive).

In the case of `Cc1nc2ccccc2cc1CCl`, the growth inhibition was 80% (active).

In the case of `Cc1cc(NS(=O)(=O)c2ccc(N=Nc3cc(N=Nc4ccc(S(=O)(=O)Nc5cc(C)nc(C)n5)cc4)c4c(NC(=O)C(Cl)Cl)cccc4c3OC(=O)C(Cl)Cl)cc2)nc(C)n1` (tested in a mixture with another compound), the growth inhibition is 80% (active).

On to `CCCCCCN(CCCCCC)C(=O)C1=C(C)NC(C)=C(C(=O)N(CCCCCC)CCCCCC)C1`, for which the growth inhibition was 14% (inactive).

On to `O=[N+]([O-])Cc1cnc2nncn2n1`, for which the growth inhibition is 53% (inactive).

Consider `COc1ccc(N/N=C(\CCN(C)C)c2ccccc2)cc1`, for which the growth inhibition is 32% (inactive).

On to `O=C(O)/C(=C(/c1ccccc1)c1ccc(Cl)cc1)c1ccccc1`, for which the growth inhibition is 99% (active).

For `c1ccc([P+](CCCCCCCC[P+](c2ccccc2)(c2ccccc2)c2ccccc2)(c2ccccc2)c2ccccc2)cc1`, the growth inhibition is 95% (active).

Turning to `OCCNc1nc(NCCO)c2nc(-c3ccccc3)c(-c3ccccc3)nc2n1`, the growth inhibition is 37% (inactive) and 32% (inactive).

In the case of `OC(c1ccccc1)(c1ccccc1)c1ccccc1` (tested in a mixture with another compound), the growth inhibition was 94% (active).

For the molecule `CC(=O)Nc1c(Cl)c(Cl)c2c(c1Cl)Cc1cc(Cl)ccc1-2`, the growth inhibition was 99% (active).

Turning to `Cc1cc(C)nc(NS(=O)(=O)c2ccc(Nc3c4ccccc4nc4c(C(=O)NCCCN(CCO)CCO)cccc34)cc2)n1`, the growth inhibition is 5% (inactive).

For the molecule `CCn1c2ccccc2c2ccc(N=Cc3ccc(N(C)C)cc3)cc21`, the growth inhibition was 45% (inactive).

Consider `O=C(C(=Cc1ccccc1)C(=O)c1ccccc1)c1ccccc1`, for which the growth inhibition is 89% (active).

Consider `c1ccc(C2=NC(c3ccccc3)=NS(S3=NC(c4ccccc4)=NC(c4ccccc4)=N3)=N2)cc1` (centres undefined), for which the growth inhibition was 94% (active).

Turning to `Nc1nc(-c2ccccn2)cc2ccccc12`, the growth inhibition is 62% (inactive).

Take `CCN(CC)CCCn1c2cc(=O)c(=O)cc-2[nH]c2cc(C)ccc21`: the growth inhibition is 55% (inactive).

On to `COc1cc(O)ccc1C(=S)SC`, for which the growth inhibition is 29% (inactive).

Regarding `O=[N+]([O-])C1=C(c2ccccc2)SC=C(c2ccccc2)S1`, the growth inhibition was 64% (inactive) and -4% (inactive).

As for `N#CC1(C2SCCS2=O)C2=C(C(=O)c3ccccc3C2=O)N2CCCC21` (centres undefined), the growth inhibition was 40% (inactive).

On to `O=C1C=CC(=O)C(C2OC(=O)C(Br)=C2Br)=C1` (centres undefined), for which the growth inhibition was -10% (inactive).

In the case of `CN1CCN(CCCN2c3ccccc3Sc3ccc(C(F)(F)F)cc32)CC1`, the growth inhibition was 84% (active) and 78% (active).

As for `Cc1ccc(S(=O)(=O)C23C(N=NC2(C)C)C3(C)C)cc1` (centres undefined), the growth inhibition was 15% (inactive).

For `COC(=O)C(=O)C(C(=O)C(c1ccccc1)c1ccccc1)c1nc2n(c1O)/C(=N/C(=O)Nc1ccc(Cl)cc1)N=N2` (centres undefined), the growth inhibition is 30% (inactive).

Turning to `O=C(O)c1ccc2c(c1)Cc1cc([N+](=O)[O-])ccc1-2`, the growth inhibition was 83% (active).

As to `O=c1[nH]c2cc([N+](=O)[O-])ccc2nc1/C=C(\O)c1ccc([N+](=O)[O-])cc1`, the growth inhibition was 38% (inactive).

`c1ccc(C(c2ccccc2)n2ccnc2)cc1`: the growth inhibition is -21% (inactive).

For `c1ccc2c(c1)CNc1ccccc1-2`, the growth inhibition was 16% (inactive).

For `COC(=O)c1nnn(-c2ccc(S(N)(=O)=O)cc2)c1N`, the growth inhibition was 1% (inactive).

As for `COC(=O)c1ccc(O)c(OC)c1`, the growth inhibition was 2% (inactive).

Regarding `O=c1[nH]c(SCc2c(Cl)c(Cl)c(Cl)c(Cl)c2Cl)nc(=S)[nH]1`, the growth inhibition was 67% (inactive).

`Cc1nc2c(ccc3[nH]c4ccccc4c32)s1`: the growth inhibition is 99% (active).

Still in this assay, the particulars now being: S. cerevisiae cln2 rad14 strain, at 50.0 µM, stronger effect = higher value.
As to `OCC1OC(n2cnc3c(=S)nc[nH]c32)C(O)C1O` (centres undefined), the growth inhibition is 24.9% (inactive) and -27% (inactive).

`CCOC(=O)C(C(=O)c1ccccc1)C(=O)c1ccccc1`: the growth inhibition is -21.1% (inactive) and 90.6% (active).

For the molecule `COC1/C=C\C=C(/C)C(=O)Nc2cc3nc4ccc(Br)cc4oc-3c(c2=O)CC(C)CC(OC)C(O)C(C)/C=C(\C)C1OC(N)=O` (centres undefined), the growth inhibition was 89% (active).

On to `Nc1ccc([N+](=O)[O-])c(S(=O)(=O)O)c1`, for which the growth inhibition was 40.2% (inactive) and -6.5% (inactive).

Turning to `CCOc1ccc2ccccc2c1C(Cc1ccc(Cl)cc1)NCCO` (centres undefined), the growth inhibition is 98.6% (active).

Consider `O=C1C(=Cc2ccc(O)cc2)N=C(c2ccccc2)N1n1c(-c2ccccc2)nc2ccccc2c1=O`, for which the growth inhibition is 44.9% (inactive).

With `Cc1nc2ccccc2cc1CCl`, the growth inhibition was 70.3% (active).

Consider `Cc1cc(NS(=O)(=O)c2ccc(N=Nc3cc(N=Nc4ccc(S(=O)(=O)Nc5cc(C)nc(C)n5)cc4)c4c(NC(=O)C(Cl)Cl)cccc4c3OC(=O)C(Cl)Cl)cc2)nc(C)n1` (tested in a mixture with another compound), for which the growth inhibition was -3.85% (inactive) and 41.8% (inactive).

With `CCCCCCN(CCCCCC)C(=O)C1=C(C)NC(C)=C(C(=O)N(CCCCCC)CCCCCC)C1`, the growth inhibition was 0.5% (inactive).

For the molecule `O=[N+]([O-])Cc1cnc2nncn2n1`, the growth inhibition was 24.2% (inactive).

On to `COc1ccc(N/N=C(\CCN(C)C)c2ccccc2)cc1`, for which the growth inhibition was 57.9% (inactive).

As to `O=C(O)/C(=C(/c1ccccc1)c1ccc(Cl)cc1)c1ccccc1`, the growth inhibition is 94.2% (active) and 91.3% (active).

For `c1ccc([P+](CCCCCCCC[P+](c2ccccc2)(c2ccccc2)c2ccccc2)(c2ccccc2)c2ccccc2)cc1`, the growth inhibition is 87.7% (active).

Turning to `OCCNc1nc(NCCO)c2nc(-c3ccccc3)c(-c3ccccc3)nc2n1`, the growth inhibition is -7.45% (inactive) and 49.8% (inactive).

As to `OC(c1ccccc1)(c1ccccc1)c1ccccc1` (tested in a mixture with another compound), the growth inhibition is -4.75% (inactive) and 95.2% (active).

As for `CC(=O)Nc1c(Cl)c(Cl)c2c(c1Cl)Cc1cc(Cl)ccc1-2`, the growth inhibition was 95.5% (active).

With `Cc1cc(C)nc(NS(=O)(=O)c2ccc(Nc3c4ccccc4nc4c(C(=O)NCCCN(CCO)CCO)cccc34)cc2)n1`, the growth inhibition was 74.3% (active).

As to `CCn1c2ccccc2c2ccc(N=Cc3ccc(N(C)C)cc3)cc21`, the growth inhibition was 27.4% (inactive).

As to `O=C(C(=Cc1ccccc1)C(=O)c1ccccc1)c1ccccc1`, the growth inhibition is 83.8% (active) and -79.9% (inactive).

With `c1ccc(C2=NC(c3ccccc3)=NS(S3=NC(c4ccccc4)=NC(c4ccccc4)=N3)=N2)cc1` (centres undefined), the growth inhibition was 43% (inactive).

For `Nc1nc(-c2ccccn2)cc2ccccc12`, the growth inhibition was 4.4% (inactive).

For the molecule `CCN(CC)CCCn1c2cc(=O)c(=O)cc-2[nH]c2cc(C)ccc21`, the growth inhibition was -15.4% (inactive).

Regarding `COc1cc(O)ccc1C(=S)SC`, the growth inhibition is 9% (inactive).

Consider `O=[N+]([O-])C1=C(c2ccccc2)SC=C(c2ccccc2)S1`, for which the growth inhibition is 54.9% (inactive) and 89.1% (active).

On to `N#CC1(C2SCCS2=O)C2=C(C(=O)c3ccccc3C2=O)N2CCCC21` (centres undefined), for which the growth inhibition was 43.2% (inactive).

For `O=C1C=CC(=O)C(C2OC(=O)C(Br)=C2Br)=C1` (centres undefined), the growth inhibition was -17.7% (inactive).

For the molecule `CN1CCN(CCCN2c3ccccc3Sc3ccc(C(F)(F)F)cc32)CC1`, the growth inhibition was 98% (active) and 84.7% (active).

With `Cc1ccc(S(=O)(=O)C23C(N=NC2(C)C)C3(C)C)cc1` (centres undefined), the growth inhibition was -39.9% (inactive).

For `COC(=O)C(=O)C(C(=O)C(c1ccccc1)c1ccccc1)c1nc2n(c1O)/C(=N/C(=O)Nc1ccc(Cl)cc1)N=N2` (centres undefined), the growth inhibition is 56.3% (inactive).

On to `O=C(O)c1ccc2c(c1)Cc1cc([N+](=O)[O-])ccc1-2`, for which the growth inhibition was 34.6% (inactive).

With `O=c1[nH]c2cc([N+](=O)[O-])ccc2nc1/C=C(\O)c1ccc([N+](=O)[O-])cc1`, the growth inhibition is 34% (inactive) and -15.9% (inactive).

Turning to `c1ccc(C(c2ccccc2)n2ccnc2)cc1`, the growth inhibition is 66.6% (inactive).

`c1ccc2c(c1)CNc1ccccc1-2`: the growth inhibition is 7.4% (inactive).

As for `COC(=O)c1nnn(-c2ccc(S(N)(=O)=O)cc2)c1N`, the growth inhibition is 18.7% (inactive).

As for `COC(=O)c1ccc(O)c(OC)c1`, the growth inhibition was 28.1% (inactive).

With `O=c1[nH]c(SCc2c(Cl)c(Cl)c(Cl)c(Cl)c2Cl)nc(=S)[nH]1`, the growth inhibition was 43.1% (inactive).

In the case of `Cc1nc2c(ccc3[nH]c4ccccc4c32)s1`, the growth inhibition is 91% (active).

The values are drawn from PubChem BioAssay (NCI).
